From paper PMC4336329 (PLoS ONE, 2015)
Out of some 310,000 compounds screened, about 2,200 (0.71%) showed an effect of 50% or more. Effects have a minus sign here. This excerpt belongs to a sample that is enriched for strong results.

What follows are molecules tested against human ether-à-go-go-related gene (hERG) potassium channel (human, UniProt Q12809) (assay: primary screen, population patch clamp on CHO cells stably expressing hERG; higher = less effect of the substance).
human ether-à-go-go-related gene (hERG) potassium channel, sequence (Q12809 whole entry, looked up): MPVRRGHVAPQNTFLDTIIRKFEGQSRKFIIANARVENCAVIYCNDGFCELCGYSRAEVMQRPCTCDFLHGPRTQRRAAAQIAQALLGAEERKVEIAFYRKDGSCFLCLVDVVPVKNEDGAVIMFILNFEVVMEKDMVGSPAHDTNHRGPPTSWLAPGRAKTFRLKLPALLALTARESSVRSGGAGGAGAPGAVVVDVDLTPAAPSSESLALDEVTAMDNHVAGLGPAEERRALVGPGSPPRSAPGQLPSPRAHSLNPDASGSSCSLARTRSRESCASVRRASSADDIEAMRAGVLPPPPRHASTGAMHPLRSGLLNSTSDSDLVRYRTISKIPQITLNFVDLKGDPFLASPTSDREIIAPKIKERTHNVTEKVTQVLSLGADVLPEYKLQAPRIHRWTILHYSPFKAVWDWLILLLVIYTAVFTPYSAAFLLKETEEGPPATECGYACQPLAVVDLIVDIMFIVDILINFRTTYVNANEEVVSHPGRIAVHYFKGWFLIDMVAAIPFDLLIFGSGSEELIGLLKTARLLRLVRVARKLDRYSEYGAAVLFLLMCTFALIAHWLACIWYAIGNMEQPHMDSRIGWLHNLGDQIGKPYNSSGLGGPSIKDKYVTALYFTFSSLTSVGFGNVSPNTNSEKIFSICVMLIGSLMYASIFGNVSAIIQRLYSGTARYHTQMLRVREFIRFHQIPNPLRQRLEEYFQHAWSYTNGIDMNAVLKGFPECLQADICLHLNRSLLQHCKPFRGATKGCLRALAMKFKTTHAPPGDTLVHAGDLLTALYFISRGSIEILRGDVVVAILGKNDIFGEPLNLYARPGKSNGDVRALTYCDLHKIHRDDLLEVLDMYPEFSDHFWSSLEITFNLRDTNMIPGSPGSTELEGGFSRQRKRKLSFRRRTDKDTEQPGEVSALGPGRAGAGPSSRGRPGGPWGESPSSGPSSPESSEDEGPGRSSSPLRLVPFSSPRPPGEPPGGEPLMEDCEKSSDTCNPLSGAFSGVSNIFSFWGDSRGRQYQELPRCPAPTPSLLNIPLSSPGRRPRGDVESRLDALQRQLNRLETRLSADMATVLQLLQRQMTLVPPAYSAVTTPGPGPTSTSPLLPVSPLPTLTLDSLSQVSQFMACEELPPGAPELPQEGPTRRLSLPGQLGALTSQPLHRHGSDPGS

SMILES | hERG current change (%, negative = inhibition) at 1uM [%]
O=C(N/C(=C/c1cccnc1)C(=O)N1CCCCCC1)c1ccccc1 | 6.71
CCOC(=O)c1ccc(NS(=O)(=O)c2ccc3oc(=O)[nH]c3c2)cc1 | 7.04
COc1ccc(OC)c(CN2CCC(N3CCC(C(=O)NC4CC4)CC3)CC2)c1 | 4.7
Cc1ccc(NC(=O)Nc2cccn(Cc3c(F)cccc3Cl)c2=O)cc1 | 13.2
COC(=O)c1cc(NC(=O)Cc2ccc(OC)cc2)cc(C(=O)OC)c1 | 14.7
COc1ccc(C(=O)N/C(=C\c2ccccc2)C(=O)NCCCn2ccnc2)cc1 | -18.2
CC(NC(=O)c1cc2c(=O)n3ccccc3nc2n(CC2CCCO2)c1=N)c1ccccc1 (stereo not drawn) | -72.3
NC(=O)CCCn1c(C(=O)c2ccc(Cl)cc2)c2ccc([N+](=O)[O-])cc2[n+]1[O-] | -58.2
CCCOc1ccccc1N/C(=N/c1nc(C)cc(C)n1)NC(=O)Nc1ccc(Cl)cc1 | 8.59
c1ccc(-c2nc(N3CCCCCC3)c3ccccc3n2)nc1 | -82.3
O=C(CSc1ccc2nnc(-c3ccccn3)n2n1)N1CCOCC1 | 6.32
Cc1ccc(NC(=O)c2nn(C34CC5CC(CC(C5)C3)C4)cc2[N+](=O)[O-])cc1 | -2.47
Cc1cccn2c(=O)c3cc(C(=O)NCc4ccco4)c(=N)n(C4CCCC4)c3nc12 | -85.5
Cc1ccc(CN2C3CCCC2CC(NC(=O)c2ccc(C)cc2)C3)cc1 (stereo not drawn) | -77.3
CCOC(=O)/C(C#N)=C\c1c(C)cc(C)c(COC(C)=O)c1C | 15.6
COc1cccc(NC(=O)C2CCCO2)c1 (stereo not drawn) | 11.7
CCSc1nnc(-c2ccc(OC)cc2)o1 | 3.96
c1ccc(C(c2nnnn2C2CCCCC2)N2CCc3ccccc3C2)nc1 (stereo not drawn) | 7.86
O=C(NCCS(=O)(=O)N1CCN(c2ccccc2F)CC1)C1CC(=O)N(c2ccccc2)C1 (stereo not drawn) | 11.6
COc1ccc(CCN(C)CC(O)c2ccccc2)cc1OC.O=C(O)C(=O)O (stereo not drawn) | 1.76
CC(C)Oc1ccc(C(=O)OCC(=O)NCCNC(=O)COC(=O)c2ccc(OC(C)C)cc2)cc1 | 8.62
CC(=O)O.Cc1nc(NCCc2ccc(F)cc2)c(C#N)c(C)c1[N+](=O)[O-] | -41.9

SMILES | hERG current change (%, negative = inhibition) at 1uM [%]
OC(COC(c1ccccc1)c1ccccc1)CN1CCN(c2ccccn2)CC1 (stereo not drawn) | -73.5
CC(NC(=O)c1ccc2c(c1)OCCO2)c1ccc(S(N)(=O)=O)cc1 (stereo not drawn) | -3.42
Cc1cc(C)nc(SCc2n[nH]c(=S)n2C)n1 | 7.9
C/C=C(/C)C(=O)OC1c2c(ccc3ccc(=O)oc23)OC(C)(C)C1OC(C)=O (stereo not drawn) | -36.9
Cc1ccc(-n2[nH]c(C)c(/C=N/Nc3ccc([N+](=O)[O-])cc3[N+](=O)[O-])c2=O)cc1C | 9.38
CCN1/C(=C/c2ccc3cc(C)ccc3[n+]2CC)Sc2ccccc21.[I-] | -100
Cc1ccc(-n2c(SCC(=O)N/N=C/c3ccc(C)s3)nnc2-c2ccccc2)cc1 | 7.01
Cc1csc2nc3cc(C(N)=O)ccc3c(=O)n12 | 10.2
CN1CCN(C2=C(Cl)C(=O)N(CCc3ccccc3)C2=O)CC1 | 17.7
Cc1ccc(CN2CCN(Cc3cccn3-c3ccccn3)CC2CCO)o1 (stereo not drawn) | -59.5
O=C(/C=C/c1cccnc1)c1cc(F)ccc1O | 8.59
O=C(N/N=C(/c1ccccc1)c1ccncc1)c1ccc2c(c1)OCO2 | 2.11
O=C(O)c1cccc(-n2cc(-c3cccc(C(F)(F)F)c3)cn2)c1 | 4.88
CC(Oc1ccc(Cl)cc1)c1ccnc(N)n1 (stereo not drawn) | 15.5
CCCc1nnc(SCC(=O)Nc2ccc(OC)cc2)n1N | 11.1
N=c1c(C(=O)NC2CCCC2)cc2c(=O)n3ccccc3nc2n1CCCN1CCOCC1 | -63.7
CC(CCc1ccccc1)N(C)CC(O)c1cccc([N+](=O)[O-])c1.Cl (stereo not drawn) | -56.8
CC(C)CCC(CCNCc1ccccn1)c1ccc(Cl)cc1 (stereo not drawn) | -40.7
COC(=O)c1[nH]c2ccc(C)cc2c1NC(=O)C(C)N1CCN(C2CCCCC2)CC1 (stereo not drawn) | -81
CS(=O)(=O)Cc1cccc(C(=O)NC2CCSc3ccccc32)c1 (stereo not drawn) | 16.3
Cc1ccc(S(=O)(=O)c2cc3c(=O)n4ccccc4nc3n(CCCN3CCOCC3)c2=N)cc1C | 2.37
CCC(Cc1ccccc1)NS(=O)(=O)c1csc(C(N)=O)c1 (stereo not drawn) | 22.5

SMILES | hERG current change (%, negative = inhibition) at 1uM [%]
N=c1c(C(=O)NCc2ccc3c(c2)OCO3)cc2c(=O)n3ccccc3nc2n1Cc1cccnc1 | -51.5
c1ccc2c(c1)OCCOCCOCCO2 | 13.2
COC(=O)c1sc(Nc2ccccc2)nc1C | 13.5
COc1ccccc1-c1nnc(NC(=O)c2ccc(S(=O)(=O)N(C)Cc3ccccc3)cc2)o1 | 4.43
Cc1ccnc(SCc2ccc([N+](=O)[O-])cc2)n1 | -1.04
c1ccc2c(N3CCCCC3)nc(N3CCCCC3)nc2c1 | -3.29
CS(=O)(=O)c1ccc(S(=O)(=O)N2CCC(CO)(CCCc3ccccc3)CC2)cc1 | 4.47
Cc1ccc(CNC(=O)C2CCCC2)cc1 | 10.4
COc1ccccc1C(=O)Nc1ccnn1C1CCN(C2CCSCC2)CC1 | -44.5
O=C(C1CCCN(S(=O)(=O)c2cccc3cccnc23)C1)N1CCN(c2ccc(F)cc2)CC1 (stereo not drawn) | -50.1
O=C(CCCN1CCC(NC(=O)c2ccccc2)CC1)c1ccc(Cl)cc1 | -59.5
CCOC(=O)c1sc(=S)n(-c2ccccc2)c1N(C(C)=O)C(C)=O | 15.5
O=C(O)c1ccc(S(=O)(=O)NC2CCCCCC2)cc1 | 13.5
O=c1c2ccccc2nnn1CSc1nnc2ccccn12 | 6.78
COc1cccc(-n2c(SCC(=O)NC(C)(C)C)nnc2-c2ccoc2C)c1 | -3.46
O=C(c1ccc2c(c1)OCCO2)C1CCN(C(=O)c2ccc(F)cc2)CC1 | 4.28
Cl.O=C(COc1ccc(Br)cc1CNCCc1ccccc1)NCc1ccccc1 | -11.5
CCCN1CCC(=O)N([C@H](CSc2ccc(OC)cc2)CC(C)C)CC1 | -42.3
CN(C)CCCN1C(=O)CSC1c1ccc([N+](=O)[O-])cc1.Cl (stereo not drawn) | -11.4
CN1CCN(CC(=O)Nc2ccc([N+](=O)[O-])cc2C(=O)c2ccccc2)CC1 | -91.5
Cc1cccc(Nc2nc(N)nc(CN3CCN(c4ccccc4)CC3)n2)c1 | -7.51
CC(=O)N1CCN(CCN=CC2=C(O)CC(c3cccs3)CC2=O)CC1 (stereo not drawn) | 10.4

SMILES | hERG current change (%, negative = inhibition) at 1uM [%]
COc1ccc(C2=NOC(C(=O)N3CCN(C(=O)c4ccco4)CC3)C2)cc1OC (stereo not drawn) | 15.8
N=c1c(C(=O)NCc2ccccc2)cc2c(=O)n3ccccc3nc2n1CCCN1CCOCC1 | -80.7
Nc1[nH]c(N=NC(=O)c2ccccc2O)c2ccccc12 | -57.5
CCN(CC)CCCNC(CC(=O)Nc1cccc([N+](=O)[O-])c1)C(=O)O (stereo not drawn) | 3.62
CCN(CC(=O)NCc1ccc(Cl)cc1)C(=O)CCC(=O)c1ccc(F)cc1 | -52.2
CCOC(=O)c1[nH]c2ccc(OC)cc2c1NC(=O)OC | 9.33
COc1cccc(CNC(=O)CCC2CCCN(c3cc(C)nc(N)n3)C2)c1 (stereo not drawn) | -18.3
CCCn1c2c(c(=N)c3c1CCC3)CCC2.I | 8.15
O=C(c1ccccc1)N1CCN(c2ccccc2F)CC1 | 9.77
CCOC(=O)/C=C1\SCC(=O)N1CC(=O)Nc1ccc(OC)c(OC)c1 | 12.2
Cc1cc2nnc(SCc3ccccc3)n2c(N)n1 | -5.86
CCCCN(C)C(=O)c1nc2ccccn2c1CN1CCN(C/C=C/c2ccccc2)CC1 | -80.8
O=C(Cc1ccc(F)cc1)Nc1c(C(=O)N2CCN(c3ncccn3)CC2)oc2ccccc12 | -8.61
CCn1ccnc1CN1CCC(n2nccc2NC(=O)c2ccccc2OC)CC1 | -64.9
CN(C)CCN(C(=O)C1=COCCO1)c1nc2ccc(F)cc2s1.Cl | -57.7
Cc1nc2nc(-c3ccc(Cl)cc3)nn2c(C)c1Cl | 13.4
COC(=O)c1sccc1-n1cccc1C(=O)N1CCOCC1 | -11.6
Cc1c(O)ccc2c(CN3CCN(C/C=C/c4ccccc4)CC3)cc(=O)oc12 | -36.2
C=CCNc1cnn(-c2ccc(C)cc2)c(=O)c1Sc1ccc(C)cc1 | 13.8
COc1cc(NC(=O)c2sc3nc(C)nc(N4CCOCC4)c3c2C)cc(OC)c1OC | 30.1
Cc1cccc([C@@H]2[C@@H]3C(=O)N(Cc4ccccc4)C(=O)[C@@H]3[C@]3(Cc4ccccc4)C(=O)N(c4cccc(F)c4)C(=O)N23)c1 | 9.13
